Reference: PubChem BioAssay
A number with no mark means an inactive call. Active and inactive are the calls of the source. Rule as the data show it, unless noted: active = inhibition above about 36%; inactive = the rest.

Experiments:
[1] = tested on: transactivating tegument protein VP16 (Human herpesvirus 1); test: compounds suppressing VP16-driven luciferase signal – cell-based, luminescence, single concentration, counter-screen for SRC2 inhibitor project (AID 652007); conditions: cell-based VP16 transactivation luciferase reporter, at 8.9 µM, hits give high values
[2] = target: Nuclear receptor coactivator 2 (Homo sapiens) (UniProt Q15596); test: inhibition of GAL4-SRC2 driven luciferase expression – cell-based, luminescence, HEK293, triplicate, confirmation (AID 652008;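 active = mean inhibition above 46.5%, the solvent-only control mean plus 3 SD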;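 also: 0% = DMSO-treated cells and 100% = Gossypol at 36 µM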); conditions: HEK293 GAL4-SRC2 luciferase reporter, at 8.9 µM, hits give high values
Nuclear receptor coactivator 2 (Homo sapiens), sequence (Q15596 whole entry, looked up, the tested form may be a part): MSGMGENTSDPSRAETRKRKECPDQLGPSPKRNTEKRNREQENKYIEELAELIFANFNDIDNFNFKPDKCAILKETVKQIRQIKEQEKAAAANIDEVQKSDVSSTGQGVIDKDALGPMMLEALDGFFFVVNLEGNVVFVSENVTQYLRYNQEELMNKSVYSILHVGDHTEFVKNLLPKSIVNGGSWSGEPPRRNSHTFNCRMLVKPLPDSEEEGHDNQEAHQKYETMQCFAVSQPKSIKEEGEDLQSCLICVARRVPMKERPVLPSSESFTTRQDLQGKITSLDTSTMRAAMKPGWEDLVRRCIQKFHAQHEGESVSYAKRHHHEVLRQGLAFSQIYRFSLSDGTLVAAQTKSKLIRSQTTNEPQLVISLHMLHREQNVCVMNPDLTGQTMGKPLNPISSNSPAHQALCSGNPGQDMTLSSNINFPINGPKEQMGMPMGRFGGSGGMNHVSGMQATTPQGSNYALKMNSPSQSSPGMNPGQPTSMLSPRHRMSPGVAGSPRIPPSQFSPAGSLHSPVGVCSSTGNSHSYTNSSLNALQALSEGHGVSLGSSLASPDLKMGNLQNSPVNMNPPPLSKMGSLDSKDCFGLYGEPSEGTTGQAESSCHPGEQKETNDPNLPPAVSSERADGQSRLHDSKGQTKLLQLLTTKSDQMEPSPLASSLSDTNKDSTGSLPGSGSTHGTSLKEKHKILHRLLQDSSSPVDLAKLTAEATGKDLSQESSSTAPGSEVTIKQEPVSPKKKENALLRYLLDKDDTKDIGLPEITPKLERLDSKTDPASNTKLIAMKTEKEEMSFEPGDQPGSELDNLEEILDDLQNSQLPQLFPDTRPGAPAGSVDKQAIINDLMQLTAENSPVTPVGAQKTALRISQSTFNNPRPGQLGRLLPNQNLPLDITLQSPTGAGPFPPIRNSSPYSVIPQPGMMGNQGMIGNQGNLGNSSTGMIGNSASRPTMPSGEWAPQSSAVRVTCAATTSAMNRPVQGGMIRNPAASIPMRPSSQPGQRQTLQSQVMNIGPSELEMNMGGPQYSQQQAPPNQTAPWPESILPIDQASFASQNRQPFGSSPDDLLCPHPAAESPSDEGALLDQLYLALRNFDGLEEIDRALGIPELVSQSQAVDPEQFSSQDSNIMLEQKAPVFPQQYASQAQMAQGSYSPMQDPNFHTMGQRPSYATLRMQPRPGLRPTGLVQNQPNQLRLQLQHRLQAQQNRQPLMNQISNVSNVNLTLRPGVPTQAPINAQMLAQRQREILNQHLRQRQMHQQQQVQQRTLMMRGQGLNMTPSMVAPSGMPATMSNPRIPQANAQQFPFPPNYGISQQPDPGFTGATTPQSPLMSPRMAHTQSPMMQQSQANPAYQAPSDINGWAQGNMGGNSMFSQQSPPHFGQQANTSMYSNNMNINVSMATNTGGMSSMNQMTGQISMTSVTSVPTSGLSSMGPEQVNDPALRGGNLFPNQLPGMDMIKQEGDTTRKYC

SMILES	inhibition [1]	inhibition [2]
Cn1cnnc1SCC(=O)NC1CCCC1	-4.24%	-19.9%
O=C(Cc1coc2cc3c(cc12)CCC3)OCC(=O)N1CCCC1=O	16.3%	38.7%
COc1ccc(/C=C2\SC(=S)N(CCC(=O)N3CCCCC3CCO)C2=O)cc1 (centres undefined)	1.26%	26.7%
COc1ccccc1N1CCN(C(CNC(=O)c2ccco2)c2cccnc2)CC1 (centres undefined)	-7.16%	-4.45%
Cn1nnnc1Sc1ncnc2scc(-c3ccc(C(F)(F)F)cc3)c12	35.2%	44.4%
COc1ccc(CN2CCC(C(=O)Nc3ccc(Oc4ccccc4)nc3)CC2)cc1F	16.9%	28.5%
CC(C)c1ccc(/C=C/C(=O)N2CCCCCC2)cc1	-73.2%	-26%
Cc1sc(NC(=O)CCCC(=O)O)c(C(N)=O)c1-c1ccccc1	37.1% (active)	75.5% (active)
CCOC(=O)C1=CCN(S(=O)(=O)c2ccccc2C)C1c1ccc(Cl)c(Cl)c1 (centres undefined)	-18.3%	-14%
CCN1CCCc2cc(CN(CCN3CCOCC3)C(=S)Nc3ccccc3OC)ccc21	-14.1%	-10.6%
Cc1cc(N/N=C/c2ccc(O)cc2)nc(NS(=O)(=O)c2ccccc2)n1	-14.1%	16.5%
CS(=O)(=O)N1CCC(C(=O)NCc2ccccc2)CC1	-4.73%	-13.2%
Cc1ccc(C)c(NS(=O)(=O)c2cc(C(=O)NCCSC3CCCCC3)ccc2C)c1	-17.6%	3.68%
COc1ccc(/C=C2\SC(=S)N(CCCC(=O)N3CCOCC3)C2=O)cc1	45.9% (active)	35.5%
Cc1cc(Br)ccc1NC(=O)CN(C)C(=O)C1CCN(c2ncnc3sc(C)c(C)c23)CC1	12.9%	23%
COCCn1c(SCC(=O)/C=C2\N(C)c3ccccc3C2(C)C)nnc1-c1ccncc1	-4.56%	8%
O=C(Nc1nc2ccccc2s1)c1ccc(N2CCCCC2)c([N+](=O)[O-])c1	-57.5%	10%
COC(=O)C1Cc2ccccc2CN1C(=O)CCl (centres undefined)	27.7%	33.2%
CCCCN(CCCNC(=S)NCCCc1cnc[nH]1)c1ccc(Br)cn1	-7.99%	39.1%
C=CS(=O)(=O)N(Cc1ccc(C)cc1)[C@@H](CO)C(=O)OC	17.1%	63.8% (active)
O=C(CSc1nc2nc(-c3cccs3)cc(C(F)(F)F)c2c(=O)[nH]1)C(F)(F)F	-28.3%	10%
O=C1NC(Cc2ccc(O)cc2)c2nc3cc(Cl)ccc3c(=O)n2-c2ncccc21 (centres undefined)	-1.01%	-15.2%
Cc1c(CCC(=O)O)c(=O)oc2cc(OCc3ccccc3Br)ccc12	19.4%	20.1%
COc1ccc(Cl)cc1C(=O)Nc1nc2ccccc2[nH]1	-42.5%	10.7%

SMILES	inhibition [1]	inhibition [2]
O=C(c1ccc(S(=O)(=O)NCc2ccco2)cc1)N1CCN(Cc2ccc3c(c2)OCO3)CC1	-2.59%	3.12%
CCCCC(NC(=O)CCc1c(C)c2cc3c4c(oc3c(C)c2oc1=O)CCCC4)C(=O)O (centres undefined)	31.6%	29.4%
Cc1cc(=O)c2ccccc2n1Cc1ccccc1	-10.6%	18.6%
CCOC(=O)[C@]12CCC=C1N(CCC1=CCCCC1)C(=O)[C@H](CC(=O)N1CCC(c3ccccc3)CC1)C2	1.35%	-24.7%
COc1ccc(C(=O)Nc2nc3ccccc3[nH]2)cc1	-57.5%	13.5%
CCC(C)(C(=O)NC1CCCCC1)N(Cc1cccs1)C(=O)CC1NC(=O)NC1=O (centres undefined)	-9.62%	-11.8%
CCC(=O)Nc1ccc(NCc2ccc(-c3ccccc3)cc2)cc1	20.7%	17.8%
O=C(NC1CC1)c1ccc(-c2nc3ccccc3s2)s1	-51.1%	16.9%
CC1(C(=O)NS(=O)(=O)Cc2ccccc2C(F)(F)F)CCN1C(=O)c1ccco1 (centres undefined)	0.06%	-19.7%
COc1ccccc1C(=O)NCc1ccc(-c2nc3ccccc3s2)cc1	-14%	22.1%
O=C(Nc1ccc(F)cc1)c1nc(S(=O)(=O)Cc2ccccc2)ncc1Cl	36.6% (active)	37.9%
CCCCCCCCN1C(=O)[C@H](CC(=O)NCCCC)C[C@@]2(C(=O)OCC)CCCC=C12	-14%	-0.38%
COc1ccc(OC)c(NC(=O)COC(=O)CCCN=C2NS(=O)(=O)c3ccccc32)c1	-0.67%	-10.3%
O=[N+]([O-])c1cccc2cnccc12	-10.2%	3.57%
CCCN1C2CCCC1CC(NC(=O)c1cccc(Cl)c1)C2 (centres undefined)	4.37%	40.8%
CC(C)(C)c1ccccc1NC(=O)CN1C(=O)NC2(CCCC2)C1=O	-13.7%	-9.65%
Cc1nc2cc(-c3ccccc3)sc2c(=O)n1N	22.3%	45%
Oc1cccc(C(Nc2nccs2)c2ccc3cccnc3c2O)c1 (centres undefined)	-15.2%	7.61%
COc1ccc(OCCCCn2c(CO)nc3ccccc32)cc1	-6.88%	-14.2%
O=C1CCCC/C1=C/Nc1ccc2c(c1)OCO2	-58.7%	-65.5%
CCc1cc(CNC(=O)c2ccc3nc(Cc4ccc(OC)c(OC)c4)oc3c2)on1	9.61%	26.6%
CC(c1ccccc1)N1CCN(C(=O)CCl)CC1 (centres undefined)	17.4%	43.9%
Cc1nn(C)c(Cl)c1NC(=O)OCc1ccc(Cl)cc1Cl	10.8%	16.2%
COc1ccc(C#Cc2ccc3c(c2)[C@H]2[C@H](CCN2S(=O)(=O)c2ccccc2F)[C@H](CO)N3C)cc1	-5.48%	8.22%

SMILES	inhibition [1]	inhibition [2]
O=C(O)CCC(=O)Nc1ccc(C(=O)OC2CCCCC2)cc1	11.1%	29.4%
CCc1ccc(C(=O)N2CCN(c3ccc(NC(=O)c4cccnc4)cc3)CC2)cc1	-14.2%	-9.49%
CCCCn1c(CCC)nc([N+](=O)[O-])c1Sc1ccc(Cl)cn1	13.2%	20.7%
Cc1c(CCC(=O)N2CCC(C(=O)O)CC2)c(=O)oc2cc3oc4c(c3cc12)CCCC4	33.6%	61% (active)
Nc1cccc(-c2cc3ccccc3oc2=O)c1	22.1%	56.9% (active)
O=C(O)c1ccc(Nc2nc3c(s2)CCCC3)cc1	-31%	10.9%
COc1ccc(CN=C(Nc2ccccc2)SC2CC(=O)NC2=O)cc1 (centres undefined)	-5.45%	-13.2%
O=C(NCCCN1CCOCC1)c1ccc(CNS(=O)(=O)c2ccc(Br)cc2)cc1	-18.4%	19.1%
CN(Cc1ccccc1)S(=O)(=O)c1ccc(Cl)c(C(=O)NCCCN2CCOCC2)c1	-5.53%	5.69%
O=C(CCCN1C(=O)/C(=C/c2ccccc2Cl)SC1=S)NNC(=O)c1ccc(Cl)cc1	73.7% (active)	82% (active)
O=C(Nc1ccc(NC(=O)c2ccco2)cc1)c1ccc2c(c1)OCCO2	-30.2%	12.1%
O=C(O)c1ccc(Oc2ccc(S(=O)(=O)c3ccc(C(=O)O)c(C(=O)O)c3)cc2)cc1	-6.88%	-6.84%
O=[N+]([O-])c1ccc(-c2ccc(S(=O)(=O)NCCN3CCCC3)cc2)cc1	12.2%	17.4%
Cc1ccc(NC(=O)CSc2ncnc3ccccc23)cc1S(=O)(=O)N1CCCCC1	6.85%	30%
COc1ccc(NC(=O)Nc2nnc(Cc3ccc(OC)c(OC)c3)s2)cc1	4.37%	-0.57%
Cc1nc(NCc2ccco2)c2c(C)c(C)sc2n1	12%	38%
O=C(NC(=O)c1ccccc1)Nc1ccccn1	4.41%	54.8% (active)
CCCCOc1ccc(C2(C)NC(=O)NC2=O)cc1 (centres undefined)	-7.32%	-2.28%
C=CCNc1nc2ccccc2nc1NS(=O)(=O)c1ccc(Cl)cc1	-13.4%	-1.65%
CCOc1ccc(NC(=O)CN(C)C(=O)c2cn(-c3ccccc3)nc2-c2cccs2)cc1OCC	-4.29%	16%
O=C(N/N=C\c1cc(Br)c(Br)o1)C1COc2ccccc2O1 (centres undefined)	-16.1%	-4.84%
CC(C)N(Cc1ccccc1)C(=S)NCc1ccccc1	-3.69%	-6.45%
c1ccc(-c2csc3ncnc(NCc4ccccn4)c23)cc1	-7.12%	4.33%
CC(C)(C)c1nn(-c2ccccc2)c2[nH]c(=O)c(CNc3ccc4c(c3)OCCO4)cc12	-7.89%	3.22%
